Drawing on PubChem BioAssay (Tox21), this text covers Potency and outcome for 16 compounds.

Where “and” joins values, the source holds several entries; their conditions need not be identical. Equal values may be shown once. Results filed as inconclusive are left out. Where a structure was tested more than once in an assay, its records may differ in their call. Calls of active or inactive are those of the source. Unless noted, the call rests on the fitted dose curve; in most records, active means well fitted curve in the direction sought with a large enough effect in the repeat runs; inconclusive means weak or mixed curves; inactive means no such curve, though single readings can be large; an effect the other way counts as inactive or inconclusive.

Experiment [1] concerns the target Androgen receptor (Homo sapiens) (UniProt P10275). Description: qHTS assay to identify small molecule antagonists of the androgen receptor (AR) signaling pathway using the MDA cell line in the presence of 0.5 nM R1881 (AID 1259243). Further: nearly all actives have a fitted effect of over 50% in size. Further: potency means the concentration at half of the fitted maximal effect. The method, boiled down: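 Luciferase luminescence is the read-out: compounds are tested for suppressing 0.5 nM R1881-driven MMTV reporter activity in MDA-kb2 cells after 16 hr at 37C.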

In experiment [2] the target is Progesterone receptor (Homo sapiens) (UniProt P06401). Description: qHTS assay to identify small molecule antagonists of the progesterone receptor (PR) signaling pathway (AID 1346795; active means well fitted inhibition curve with a large enough effect in the signal ratio in the repeat runs, not every such curve was filed as active; the % refers to the signal ratio; further: potency means the concentration at half of the fitted maximal effect). The method, boiled down:
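Stimulus R5020 at 1 nM final; cells HEK293T PR-UAS-bla; medium with 2% charcoal-stripped FBS; compound exposure 16 hr at 37C, 5% CO2; detection by FRET beta-lactamase substrate, 2 hr, room temperature.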
For orientation: In qHTS, concentration-response curves come from the screen itself.

The nature of experiment [3]: qHTS assay to test for compound auto fluorescence at 535 nm (green) in HepG2 cells (AID 720675).
Experiment [4] is described as follows: qHTS assay to test for compound auto fluorescence at 590 nm (red) in HEK293 cells (AID 720679). The method, boiled down:
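Using HEK293 cells at 2,000 per well, the screen added 23 nL of each compound after cell attachment and incubated overnight (37C, 5% CO2). The plate reader then captured red-label fluorescence, Ex/Em 540/590nm.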

The nature of experiment [5]: qHTS assay for identifying genotoxic compounds that show differential cytotoxicity against isogenic chicken DT40 cell lines with known DNA damage response pathways - wild type cell line (AID 743012). Further: nearly all actives have a fitted effect of over 60% in size. Further: potency means the concentration at half of the fitted maximal effect. The method, boiled down: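 Wild type DT40, 300 cells/well, ~0.5 h settle at 37 C/5% CO2; compounds in DMSO added by pintool; 40 h at 37 C/5% CO2; CellTiter-Glo, 30 min RT; luminescence.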

Experiment [6] is described as follows: qHTS assay to identify small molecule antagonists of the thyroid receptor (TR) signaling pathway - cell viability counter screen (AID 743064). Further: potency means the concentration at half of the fitted maximal effect; nearly all actives have a fitted effect of over 50% in size. The method, boiled down: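 CellTiter-Fluor readout, 30 min at 37 °C/5% CO2, following 23.5 h incubation of GH3.TRE-Luc cells with test compound and 1 nM T3 (final).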
A short description of experiment [7]: qHTS assay to identify small molecule antagonists of the thyroid receptor (TR) signaling pathway (AID 743065). Further: potency means the concentration at half of the fitted maximal effect; nearly all actives have a fitted effect of over 55% in size. The method, boiled down: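 GH3.TRE-Luc rat pituitary cells (two TREs driving luciferase) were dosed with compound, then stimulated with 1 nM T3 (final) for 23.5 h at 37 C. ONE-Glo luminescence was the read-out, with CellTiter-Fluor fluorescence as the cytotoxicity counter-screen.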

Experiment [8] has as its target Estrogen receptor (Homo sapiens) (UniProt P03372). Description: qHTS assay to identify small molecule agonists of the estrogen receptor alpha (ER-alpha) signaling pathway (AID 743075; calls by dose curve;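 further: HEK293 GripTite cells with ER-alpha and UAS-driven beta-lactamase reporter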).
The nature of experiment [9]: qHTS assay to identify small molecule antagonists of the estrogen receptor alpha (ER-alpha) signaling pathway using the BG1 cell line - cell viability counter screen (AID 743081).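 Further: compound given together with 17beta-estradiol as the ER stimulus; series mostly up to about 70 µM; nearly all actives have a fitted effect of over 45% in size.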
Experiment [10] in a line: qHTS assay to identify aromatase inhibitors - cell viability counter screen (AID 743084).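 Further: cells stimulated with testosterone during compound exposure; nearly all actives have a fitted effect of over 55% in size.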 Further: potency means the concentration at half of the fitted maximal effect.
A short description of experiment [11]: qHTS assay for small molecule activators of the heat shock response signaling pathway (AID 743210; active means well fitted activation curve with a large enough effect in the signal ratio in the repeat runs, with a control signal flat, not every such curve was filed as active; the % refers to the signal ratio; further: potency means the concentration at half of the fitted maximal effect;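 on activation: HeLa cells with beta-lactamase reporter driven by heat shock elements; series mostly up to about 63 µM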). The method, boiled down:
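Quantitative high-throughput format using an engineered HeLa line in which heat shock response elements drive beta-lactamase; after 5 h with compound, cells received a B/G FRET substrate and fluorescence was read.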

Experiment [12] is described as follows: qHTS assay to identify small molecule agonists of the peroxisome proliferator-activated receptor delta (PPARd) signaling pathway - cell viability counter screen (AID 743211). Further: nearly all actives have a fitted effect of over 55% in size. Further: potency means the concentration at half of the fitted maximal effect. The method, boiled down:
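In the same wells used for beta-lactamase reporter measurement, cytotoxicity is scored by CellTiter-Glo. HEK293H PPARd-bla cells receive compound for 17 h at 37C following a 5 h settling period.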

The nature of experiment [13]: qHTS assay to identify small molecule antagonists of the farnesoid-X-receptor (FXR) signaling pathway - cell viability counter screen (AID 743221; active means well fitted cell-killing curve with a large enough effect in the repeat runs, not every such curve was filed as active; further: nearly all actives have a fitted effect of over 50% in size; further: potency means the concentration at half of the fitted maximal effect). The method, boiled down: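 Here viability was scored by luminescence after CellTiter-Glo addition to wells already read for beta-lactamase. Prior treatment: compound plus CDCA (50 uM final), 16 h, 37 C, HEK 293T FXR-bla cells.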

A short description of experiment [14]: qHTS assay to identify small molecule agonists of the hypoxia (HIF-1) signaling pathway (AID 1224846; active means well fitted activation curve with a large enough effect in the signal ratio in the repeat runs, not every such curve was filed as active; the % refers to the signal ratio). The method, boiled down:
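Cell line: CellSensor HRE-bla ME-180; 2,000 cells/well; 0.5% dialyzed FBS; 5 h preincubation; DMSO compound pin transfer; 17 h, 37C, 5% CO2; CCF4-AM added; bla FRET signal scored for activation.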

Experiment [15] concerns the target Estrogen receptor beta (Homo sapiens) (UniProt Q92731). Description: qHTS assay to identify small molecule antagonists of the estrogen receptor beta (ER-beta) signaling pathway (AID 1259378; active means well fitted inhibition curve with a large enough effect in the signal ratio in the repeat runs, not every such curve was filed as active; the % refers to the signal ratio; further: potency means the concentration at half of the fitted maximal effect). The method, boiled down:
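ER-beta-UAS-bla HEK293T cells in 2% charcoal-stripped FBS medium treated with compound plus 1nM final 17-beta-estradiol for 16 hr at 37C. Beta-lactamase reporter read by FRET substrate fluorescence after 2 hours at room temperature.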

Experiment [16] concerns the target Peroxisome proliferator-activated receptor delta (Homo sapiens) (UniProt Q03181). Description: qHTS assay to identify small molecule antagonists of the peroxisome proliferator-activated receptor delta (PPARd) signaling pathway (AID 743215; active means well fitted inhibition curve with a large enough effect in the signal ratio in the repeat runs, not every such curve was filed as active; the % refers to the signal ratio;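 further: cells stimulated with agonist L165041 at 300 nM final during compound exposure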; further: potency means the concentration at half of the fitted maximal effect). The method, boiled down:
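Read-out is beta-lactamase FRET fluorescence, measured 2 h after substrate addition at room temperature. Beforehand, UAS-bla HEK293H cells carrying the PPARd reporter were exposed to compounds with L165041 at 300 nM final for 17 h at 37 C.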

A short description of experiment [17]: qHTS assay for small molecules that induce genotoxicity in human embryonic kidney cells expressing luciferase-tagged ATAD5 - cell viability (AID 651634; calls by dose curve; further: nearly all actives have a fitted effect of over 25% in size; further: potency means the concentration at half of the fitted maximal effect). The method, boiled down:
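Fluorescence from CellTiter-Fluor, reporting protease activity within live cells, served as the viability read-out. HEK293T cells carrying luciferase-tagged ATAD5 had been treated with compound for 15.5 hr at 37C.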

Experiment [18] can be described thus: qHTS assay for small molecule disruptors of the mitochondrial membrane potential (AID 720635). Further: potency means the concentration at half of the fitted maximal effect. The method, boiled down:
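HepG2 cells exposed to compound 1 hr at 37C, then Mito-MPS dye 30 min. Ratio read of aggregate (540/590 nm) versus monomer (490/535 nm) fluorescence.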

Experiment [19] is described as follows: qHTS assay to test for compound auto fluorescence at 535 nm (green) in HEK293 cells (AID 720680).
The target of experiment [20] is Nuclear receptor ROR-gamma (Homo sapiens) (UniProt P51449). Description: qHTS assay to identify small molecule antagonists of the retinoid-related orphan receptor gamma (ROR-gamma) signaling pathway (AID 1159521; further: nearly all actives have a fitted effect of over 50% in size; further: potency means the concentration at half of the fitted maximal effect). The method, boiled down: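 Test compounds were applied to Tet-on RORγ CHO cells 2 h ahead of doxycycline hyclate (1 uM final). Luciferase reporter activity was quantified by luminescence after 16 h at 37 C and 5% CO2.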

Sequence of Progesterone receptor (Homo sapiens) (P06401 whole entry, looked up): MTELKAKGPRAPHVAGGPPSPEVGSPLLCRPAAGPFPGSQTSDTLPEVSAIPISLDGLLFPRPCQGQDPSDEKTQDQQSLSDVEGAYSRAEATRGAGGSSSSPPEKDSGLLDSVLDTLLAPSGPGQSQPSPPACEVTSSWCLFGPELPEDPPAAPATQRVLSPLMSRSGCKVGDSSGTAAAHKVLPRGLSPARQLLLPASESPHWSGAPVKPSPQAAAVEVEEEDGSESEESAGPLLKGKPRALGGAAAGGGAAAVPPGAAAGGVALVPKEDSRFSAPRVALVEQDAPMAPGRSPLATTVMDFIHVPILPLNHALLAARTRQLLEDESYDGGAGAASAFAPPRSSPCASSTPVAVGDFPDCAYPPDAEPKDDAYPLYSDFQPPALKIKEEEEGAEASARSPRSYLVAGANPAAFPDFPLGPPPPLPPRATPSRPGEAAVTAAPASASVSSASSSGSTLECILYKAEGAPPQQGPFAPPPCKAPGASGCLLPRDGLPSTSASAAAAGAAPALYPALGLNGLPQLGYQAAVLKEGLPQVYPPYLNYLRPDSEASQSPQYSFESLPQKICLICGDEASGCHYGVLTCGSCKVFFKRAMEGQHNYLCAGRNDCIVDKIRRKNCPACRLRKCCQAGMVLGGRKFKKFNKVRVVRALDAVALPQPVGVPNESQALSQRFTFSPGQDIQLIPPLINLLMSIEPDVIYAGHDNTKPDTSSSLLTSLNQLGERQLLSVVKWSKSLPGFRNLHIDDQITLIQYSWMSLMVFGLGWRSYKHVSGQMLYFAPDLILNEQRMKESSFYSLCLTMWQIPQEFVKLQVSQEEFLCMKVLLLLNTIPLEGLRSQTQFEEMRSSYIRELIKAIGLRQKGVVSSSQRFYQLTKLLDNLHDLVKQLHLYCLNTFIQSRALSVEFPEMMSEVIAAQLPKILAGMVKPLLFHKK
Sequence of Estrogen receptor beta (Homo sapiens) (Q92731 whole entry, looked up): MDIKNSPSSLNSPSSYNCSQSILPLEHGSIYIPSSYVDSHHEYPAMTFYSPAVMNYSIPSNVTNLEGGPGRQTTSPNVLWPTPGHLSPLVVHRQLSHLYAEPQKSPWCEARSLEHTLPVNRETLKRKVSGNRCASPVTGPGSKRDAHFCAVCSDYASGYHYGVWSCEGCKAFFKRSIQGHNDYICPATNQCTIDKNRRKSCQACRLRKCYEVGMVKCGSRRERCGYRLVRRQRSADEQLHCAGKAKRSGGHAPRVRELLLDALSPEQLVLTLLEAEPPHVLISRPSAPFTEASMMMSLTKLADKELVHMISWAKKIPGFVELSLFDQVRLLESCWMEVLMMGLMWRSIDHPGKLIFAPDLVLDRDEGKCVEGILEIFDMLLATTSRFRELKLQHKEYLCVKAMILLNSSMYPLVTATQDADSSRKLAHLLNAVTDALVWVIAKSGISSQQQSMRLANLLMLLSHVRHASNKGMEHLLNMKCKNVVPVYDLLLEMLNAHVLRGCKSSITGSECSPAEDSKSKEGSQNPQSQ
Sequence of Peroxisome proliferator-activated receptor delta (Homo sapiens) (Q03181 whole entry, looked up): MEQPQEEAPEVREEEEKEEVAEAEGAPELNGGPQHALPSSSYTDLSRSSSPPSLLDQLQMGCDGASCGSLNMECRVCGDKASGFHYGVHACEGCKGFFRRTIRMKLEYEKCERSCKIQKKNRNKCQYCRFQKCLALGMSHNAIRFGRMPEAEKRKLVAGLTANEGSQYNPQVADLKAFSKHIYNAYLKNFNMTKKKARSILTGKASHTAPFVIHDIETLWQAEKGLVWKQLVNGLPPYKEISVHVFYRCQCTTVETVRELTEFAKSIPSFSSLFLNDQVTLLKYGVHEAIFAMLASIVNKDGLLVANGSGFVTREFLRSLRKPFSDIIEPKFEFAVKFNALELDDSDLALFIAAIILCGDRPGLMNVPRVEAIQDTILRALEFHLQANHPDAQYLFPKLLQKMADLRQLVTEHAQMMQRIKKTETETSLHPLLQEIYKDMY
Sequence of Estrogen receptor (Homo sapiens) (P03372 whole entry, looked up): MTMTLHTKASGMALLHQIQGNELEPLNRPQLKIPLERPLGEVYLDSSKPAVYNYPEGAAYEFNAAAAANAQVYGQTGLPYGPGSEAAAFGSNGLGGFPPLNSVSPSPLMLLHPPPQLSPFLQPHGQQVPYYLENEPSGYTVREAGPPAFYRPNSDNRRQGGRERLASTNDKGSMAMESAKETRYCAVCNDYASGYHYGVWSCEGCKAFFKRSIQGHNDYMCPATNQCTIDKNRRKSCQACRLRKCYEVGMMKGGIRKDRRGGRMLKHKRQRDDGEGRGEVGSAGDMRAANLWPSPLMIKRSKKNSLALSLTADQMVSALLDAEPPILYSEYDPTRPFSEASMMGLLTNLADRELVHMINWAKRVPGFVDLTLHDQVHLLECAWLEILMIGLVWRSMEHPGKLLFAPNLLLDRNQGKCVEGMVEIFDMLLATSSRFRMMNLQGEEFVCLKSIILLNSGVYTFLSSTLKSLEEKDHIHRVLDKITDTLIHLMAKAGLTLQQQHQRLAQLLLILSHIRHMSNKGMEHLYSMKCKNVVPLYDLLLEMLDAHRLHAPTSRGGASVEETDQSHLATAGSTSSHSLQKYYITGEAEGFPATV
Sequence of Androgen receptor (Homo sapiens) (P10275 whole entry, looked up): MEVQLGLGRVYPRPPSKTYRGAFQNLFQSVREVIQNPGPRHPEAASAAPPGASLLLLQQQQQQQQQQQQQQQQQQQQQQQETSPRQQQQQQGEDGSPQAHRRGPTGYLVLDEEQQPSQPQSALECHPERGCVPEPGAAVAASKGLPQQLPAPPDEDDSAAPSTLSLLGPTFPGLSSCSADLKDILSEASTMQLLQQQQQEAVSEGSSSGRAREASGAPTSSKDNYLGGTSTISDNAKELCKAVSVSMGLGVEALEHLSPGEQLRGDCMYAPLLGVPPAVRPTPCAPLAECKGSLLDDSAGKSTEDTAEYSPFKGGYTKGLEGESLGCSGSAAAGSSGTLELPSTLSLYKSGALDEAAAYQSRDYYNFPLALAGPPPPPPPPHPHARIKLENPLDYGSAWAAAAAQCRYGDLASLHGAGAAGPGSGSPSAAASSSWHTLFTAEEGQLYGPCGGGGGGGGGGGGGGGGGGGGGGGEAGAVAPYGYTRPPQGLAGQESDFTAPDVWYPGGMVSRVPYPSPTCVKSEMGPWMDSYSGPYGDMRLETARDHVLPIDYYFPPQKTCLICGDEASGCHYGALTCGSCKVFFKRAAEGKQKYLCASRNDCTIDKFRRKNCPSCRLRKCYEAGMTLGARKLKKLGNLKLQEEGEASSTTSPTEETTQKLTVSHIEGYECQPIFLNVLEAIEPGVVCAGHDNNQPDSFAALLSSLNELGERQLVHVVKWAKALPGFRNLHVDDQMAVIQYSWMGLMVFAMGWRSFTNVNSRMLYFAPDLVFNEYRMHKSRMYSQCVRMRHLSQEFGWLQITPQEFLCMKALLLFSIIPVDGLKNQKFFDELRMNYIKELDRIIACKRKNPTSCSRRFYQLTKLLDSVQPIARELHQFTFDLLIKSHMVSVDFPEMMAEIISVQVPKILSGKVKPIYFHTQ

Consider `Oc1c(I)cc(I)cc1I`, for which, in experiment [1], the Potency result was “inactive”. Also, the Potency in experiment [2] was 30.6 µM (active).

For the compound `CCOC(=O)C(O)(c1ccc(Cl)cc1)c1ccc(Cl)cc1`, the Potency result in experiment [3], in [8], in experiment [9] and in experiment [11] was “inactive” in each case. Further, the call in [4] and in experiment [14] was inactive. Besides, the Potency in [5] was 6.18 µM (active) and 19.3 µM (active); in experiment [6], 6.18 µM (active); in experiment [7], 4.91 µM (active) and 61.1 µM (active); in experiment [10], 6.18 µM (active); in [12], 13.9 µM (active) and 43.6 µM (active); in experiment [13], 44.1 µM (active) and inactive. Moreover, the Potency is 13.8 µM (active) and 21.7 µM (active) in [1]; 30.9 µM (active) and 54.5 µM (active) in [15]; 13.8 µM (active) and 13.7 µM (active) in experiment [2].

On to `c1ccc2c(c1)Sc1ccccc1N2CC1CN2CCC1CC2` (stereo not given), for which the Potency entry in [3], in [9] and in experiment [10] was “inactive” in each case. Further, the call in experiment [4] and in experiment [14] was inactive. Moreover, the Potency in experiment [5] is 5.96 µM (active); in experiment [12], 10.6 µM (active); in experiment [16], 11.9 µM (active); in [13], 18.8 µM (active); in experiment [2], 26.6 µM (active).

Consider `OCC(c1ccc(Cl)cc1)c1ccc(Cl)cc1`, for which the Potency result in [17], in [19], in experiment [8], in experiment [9], in experiment [12] and in experiment [13] was “inactive” in each case. Besides, the Potency in [18] was 27.3 µM (active); in experiment [5], 13.7 µM (active); in experiment [6], 61.1 µM (active); in [7], 61.1 µM (active). In addition, the compound was called inactive in experiment [4] and in experiment [14].

`CCN(CC)C(=O)Cl`: the Potency result in [20], in experiment [1], in experiment [15] and in [2] was “inactive” each time. For the same compound, the result in experiment [14] was inactive.

For the compound `Nc1ccc(Cl)cc1[N+](=O)[O-]`, the Potency result in experiment [11] was “inactive”.

`O=C1C(I)=CC(=C(c2cc(I)c(O)c(I)c2)c2ccccc2C(=O)O)C=C1I`: the Potency in experiment [18] is 8.41 µM (active) and 4.22 µM (active); in experiment [7] it was 29.8 µM (active) and 23.7 µM (active); in experiment [2], 29.8 µM (active). The Potency result in [3], in [19], in [5], in experiment [8], in experiment [9] and in experiment [10] was “inactive” each time. Besides, the Potency result in experiment [11], in experiment [16] and in experiment [13] was “inactive” each time. The call in experiment [4] was inactive.

As to `OC(Cc1ccccc1Cl)(Cn1[nH]cnc1=S)C1(Cl)CC1` (stereo not given), the Potency is 54.5 µM (active) in [1] and 24.3 µM (active) in experiment [2].

For `ClC1=C(Cl)[C@]2(Cl)[C@@H]3[C@@H](Cl)[C@H]4O[C@H]4[C@@H]3C1(Cl)C2(Cl)Cl`, the Potency result in experiment [17], in [3], in experiment [19], in [8], in experiment [9] and in experiment [10] was “inactive” in each case. For the same compound, the Potency result in experiment [16], in experiment [13] and in experiment [15] was “inactive” in each case. Also, the values for the Potency in experiment [18], in experiment [7] and in experiment [12] were 27.3 µM (active), 54.5 µM (active) and 54.9 µM (active), respectively. Besides, the compound was called inactive in [14].

As for `Nc1ccc([N+](=O)[O-])cc1`, the Potency is 54.5 µM (active) in experiment [17]; 1.37 µM (active) in experiment [18]; 13.7 µM (active) in [5]; 61.1 µM (active) in experiment [7]; 8.63 µM (active) in experiment [1]. For the same compound, the Potency entry in experiment [3], in experiment [19] and in experiment [20] was “inactive” each time. Besides, the compound was classed as inactive in experiment [4].

With `CCCCC(CC)COC(=O)CCCCC(=O)OCC(CC)CCCC` (stereo not given), in experiment [16], the Potency result was “inactive”.

Consider `Cc1nnc2n1-c1sc(CCc3ccc(CC(C)C)cc3)cc1C(c1ccccc1Cl)=NC2C` (stereo not given), for which the Potency in experiment [18] was 21.1 µM (active); in experiment [5], 11.9 µM (active); in experiment [6], 15 µM (active); in experiment [7], 11.9 µM (active); in experiment [12] it was 29.8 µM (active); in [20], 29.8 µM (active). Moreover, the Potency result in [3], in experiment [19], in [8] and in experiment [10] was “inactive” in each case. Also, the compound was classed as inactive in [4].

Regarding `Cc1ccc(N(SC(F)(Cl)Cl)S(=O)(=O)N(C)C)cc1`, the Potency in experiment [18] is 17.2 µM (active); in experiment [5], 0.122 µM (active); in [6] it was 2.73 µM (active); in experiment [7], 2.17 µM (active); in experiment [10] it was 34.4 µM (active); in [12], 19.5 µM (active). For the same compound, the results for the Potency in [13], in [1] and in [15] were 19.5 µM (active), 15.4 µM (active) and 13.7 µM (active), respectively. Also, in [4], the compound was classed as inactive. Further, the Potency result in experiment [19] is “inactive”.

In the case of `CNC(=O)Oc1cc(C)c(SC)c(C)c1`, the compound was classed as inactive in experiment [14]. Moreover, the Potency in experiment [2] was 27.3 µM (active).

As for `ClC1=C(Cl)C(Cl)(Cl)C(Cl)=C1Cl`, in experiment [11], the Potency is 52.9 µM (active).

In the case of `N#Cc1cc([N+](=O)[O-])ccc1N`, in experiment [14], the call was inactive. Also, in experiment [15], the Potency entry was “inactive”.
